Screening results (PubChem BioAssay)
TDP1 cell CPT: qHTS for Inhibitors of human tyrosyl-DNA phosphodiesterase 1 (TDP1): qHTS in cells in presence of CPT. chicken DT40 Tdp1-/-;hTDP1 cells + 20 nM CPT, ATP luminescence, 48 h. Potency, µM (series often up to 46.2 µM), without a hit: at the top dose activity change, negative = growth inhibition, actives largely listed as inhibitors. actives 12% (n = 420,000); also: potency is read from the fitted curve at half-maximal effect; % is scaled to controls: 0 for no effect and ±100 for the full control effect; nearly all actives have a fitted effect of over 55% in size
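Chicken DT40 Tdp1-/- cells complemented with human TDP1, 400 cells/well, exposed to compounds plus 20 nM camptothecin for at least 48 h at 37 C; viability read as ATP content by CellTiter-Glo luminescence.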
TDP1 block: qHTS Assay for Inhibitors of Tyrosyl-DNA Phosphodiesterase (TDP1); Tyrosyl-DNA phosphodiesterase 1 (Homo sapiens), Q9NUW8; recombinant TDP1, AlphaScreen DNA substrate cleavage; Potency, µM (titrated, usually from 130 µM), without a hit: at the highest dose activity change, negative = inhibition, actives largely listed as inhibitors; actives 0.28% (n = 350,000); also: potency is read from the fitted curve at half-maximal effect; % is scaled to controls: 0 for no effect and ±100 for the full control effect; nearly all actives have a fitted effect of over 40% in size
Target sequence (Q9NUW8 whole entry, looked up): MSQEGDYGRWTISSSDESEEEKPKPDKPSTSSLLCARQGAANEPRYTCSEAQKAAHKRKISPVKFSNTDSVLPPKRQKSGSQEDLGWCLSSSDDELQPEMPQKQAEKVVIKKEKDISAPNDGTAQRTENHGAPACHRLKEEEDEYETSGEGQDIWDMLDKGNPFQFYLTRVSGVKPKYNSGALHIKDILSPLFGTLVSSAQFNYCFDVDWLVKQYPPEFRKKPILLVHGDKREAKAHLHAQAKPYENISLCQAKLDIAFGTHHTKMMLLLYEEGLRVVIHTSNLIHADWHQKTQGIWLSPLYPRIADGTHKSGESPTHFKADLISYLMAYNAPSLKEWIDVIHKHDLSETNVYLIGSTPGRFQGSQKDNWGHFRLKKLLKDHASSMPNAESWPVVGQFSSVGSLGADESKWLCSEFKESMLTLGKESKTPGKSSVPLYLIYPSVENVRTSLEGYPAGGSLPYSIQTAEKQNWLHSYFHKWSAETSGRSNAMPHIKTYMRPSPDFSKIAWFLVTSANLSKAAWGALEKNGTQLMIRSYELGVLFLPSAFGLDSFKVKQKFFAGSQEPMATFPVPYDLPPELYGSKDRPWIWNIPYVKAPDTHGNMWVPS
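Enzyme-compound mixtures sat 15 min at room temperature, followed by a 5 min reaction with 15 nM final substrate and 10 min with AlphaScreen beads. Recombinant human Tdp1 was used at 1 nM final.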
uPA generation: qHTS for Inhibitors of Cell Surface uPA Generation; cell surface uPA generation assay, qHTS; Potency, µM (doses to about 38.3 µM), inactives show at the highest dose activity change, negative = inhibition, most hits filed as inhibitors; actives 0.31% (n = 330,000); active = well fitted inhibition curve with a large enough effect; inconclusive = small, poorly fitted or top-dose-only effect; inactive = no such curve, though single readings can be large or run the other way; tested in mouse RAW 264.7 cells; also: potency is read from the fitted curve at half-maximal effect; % is scaled to controls: 0 for no effect and ±100 for the full control effect; nearly all actives have a fitted effect of over 55% in size
DT40 TDP1 no CPT: qHTS for Inhibitors of human tyrosyl-DNA phosphodiesterase 1 (TDP1): qHTS in cells in absence of CPT; DT40 Tdp1-/- hTDP1 cells, no CPT, ATP luminescence, 48 h; Potency, µM (doses to about 46.2 µM), inactives show at the top dose activity change, negative = growth inhibition, actives largely listed as inhibitors; actives 15% (n = 420,000); also: potency is read from the fitted curve at half-maximal effect; % is scaled to controls: 0 for no effect and ±100 for the full control effect; nearly all actives have a fitted effect of over 55% in size
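Stably hTDP1-transfected Tdp1-null chicken DT40 cells were treated with library compounds minus camptothecin and grown for at least 48 hr at 37 °C, after which cellular ATP was quantified by luminescence.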
miR-21 reporter: qHTS Assay for Modulators of miRNAs and/orActivators of miR-21; HeLa miR-21 FLuc reporter, luciferase, 48 h; Potency, µM (series often up to 38.3 µM), for inactives: at the top dose activity change, positive = activation, hits mostly activators; 340,000 tested, under 10 active; AID 2288, 2010;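 also: % of control where 0% means no effect; miR-21 action dims this reporter so a rising signal means less miR-21 action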
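HeLa cells stably expressing CMV-driven firefly luciferase with a downstream miR-21 binding sequence, endogenously expressing miR-21, were treated with titrations (up to about 40uM final) for 48 hours at 37 degree Celsius. Luciferase luminescence was read after lysis.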
Starred values were filed as active, the others as inactive; u = inconclusive; x = not tested or not shown; [ ] = remark or other dose. Most compounds without a hit are left out; they make up all but 16% or so of the library. Unless noted, calls follow the shape of the dose curve; as a rule, active = well fitted curve in the direction sought with a large enough effect; inconclusive = small, poorly fitted or top-dose-only effect, or another doubt; inactive = no such curve, though single readings can be large; an effect the other way counts as inactive or inconclusive.

SMILES	TDP1 cell CPT	TDP1 block	uPA generation	DT40 TDP1 no CPT	miR-21 reporter
CCn1c(C)c(CS(=O)(=O)c2ccccc2)[nH]c1=O	4.1µM*	3%	-14%	2.9µM*	8%
O=C(NC(=S)Nc1ccc(Cl)cn1)c1cc([N+](=O)[O-])ccc1N1CCOCC1	-3%	4%	-2%	4%	0%
Cc1cc(=O)n2nc(N3CCC(C(=O)Nc4ccc(Br)c(C)c4)CC3)sc2n1	15µM*	8%	x	-29%	-9%
Cc1nc(CS(=O)c2ccc(Cl)cc2)cc(NCc2ccc(Cl)cc2Cl)n1 (stereo not given)	15µM*	3%	0%	21µM*	10%
O=C(NCc1ccc(F)cc1)C(c1ccc(F)cc1)N(C(=O)c1csnn1)C1CC1 (stereo not given)	-2%	0%	1%	-21%	1%
N#Cc1ccc(-c2ccc(OCC3CNC(=O)O3)cc2)cc1 (stereo not given)	8.2µM*	4%	-3%	13µM*	-14%
Cn1ccsc1=NC(=O)c1ccc(S(C)(=O)=O)c([N+](=O)[O-])c1	4.6µM*	3%	u	4.6µM*	-13%
CN(C)c1ccc(C=C2C=Cc3ccccc32)cc1	-12%	x	-8%	-17%	x
COc1cc(/C=N\NC(=O)CC#N)ccc1OC/C=C/c1ccccc1	26µM*	6%[56.1 µM]	2%	u	8%
C/C(=N\NC(=O)c1csc(C)c1C)c1ccc(C)s1	2.6µM*	6%	-9%	2.9µM*	-82%
Cc1cc(=O)oc2c(C)c(OC(C)C(=O)NCC(O)c3ccccc3)ccc12 (stereo not given)	-10%	2%	0%	8%	-1%
Cc1nc(N)c(C#N)c(-c2ccccc2)c1C	-5%	3%	1%	u	2%
CCOc1cccc(-c2nnc3sc(-c4ccc(C)cc4)nn23)c1	x	0%	x	x	-4%
CC1(OC(=O)C2CCCC2)C(=O)C=C2C=C(c3ccsc3)N(C3CCCCC3)C=C2C1=O (stereo not given)	21µM*	10%[12.3 µM]	10%	21µM*	3%
COCc1cc(C)nc2sc3c(c12)NC(c1ccc(NC(C)=O)cc1)N(c1ccc(C)cc1)C3=O (stereo not given)	u	5%	x	u	-14%
COCCCNC(=O)C1CCCN(c2ncnc3onc(C)c23)C1 (stereo not given)	18µM*	-3%	x	u	4%
CCOC(=O)CSc1ccc(S(=O)(=O)N(CC)CC)cc1[N+](=O)[O-]	10%	8%	3%	9%	-1%
CC(NC(=O)C(=O)Nc1c2c(nn1-c1ccc(F)cc1)CSC2)c1ccccc1 (stereo not given)	-86%	13%	x	8.2µM*	-9%
Cc1cc(C)nc(NC(=NCCc2c[nH]c3ccccc23)NC(=O)Nc2ccc(Cl)c(Cl)c2)n1	15µM*	2%	1%	13µM*	-1%
Cc1nn(-c2ccccc2)c(Cl)c1/C=N/NC(=O)c1cccc(S(=O)(=O)N2CCCC2)c1	-28%	4%	4%	10µM*	-1%
CCc1cc(Cn2nc(-c3ccccc3)cc2C(=O)NCc2cccc(Br)c2)on1	u	-5%	u	16µM*	x
CSc1ccc(CN(C)C(C)C(=O)NCC2CCCCC2)cc1 (stereo not given)	u	6%	-3%	u	0%
O=C(O)c1cccc(-c2csc(C(O)c3cccc(Cl)c3)n2)c1 (stereo not given)	2%	x	x	4%	x
Cc1nn(C)c(C)c1CN(C)S(=O)(=O)c1ccc2ccccc2c1	2.2µM*	-12%[56.1 µM]	-9%	1.3µM*	15%
CCn1c(NCc2ccco2)nc2ccccc21	4%	0%	-2%	2%	-3%
SMILES	TDP1 cell CPT	TDP1 block	uPA generation	DT40 TDP1 no CPT	miR-21 reporter
Cc1cc(C(O)c2ncc(-c3ccc(Cl)cc3)[nH]2)ccc1F (stereo not given)	18µM*	x	x	u	x
CCOc1ccc(C(=O)CCC(=O)N(CC)CC(=O)NCc2cccs2)cc1	-7%	x	2%	u	x
Clc1cncc(Cl)c1NNc1c2ccccc2nc2ccccc12	u	8%	-2%	u	-7%
CCC(C(=O)Nc1ccccc1N1CCCC1)c1ccccc1 (stereo not given)	u	5%	-4%	16µM*	-3%
O=C(Nc1ccccc1N1CCN(C(=O)c2ccccc2)CC1)c1ccc([N+](=O)[O-])o1	21µM*	13%	-11%	15µM*	8%
CC(=O)c1nc(N2C(=O)CC(Cc3ccccc3)C2=O)sc1C (stereo not given)	-13%	-5%	1%	-5%	0%
O=C(Nc1nc(-c2ccc3c(c2)OCCO3)cs1)C1CC(=O)N(c2ccc3c(c2)OCCO3)C1 (stereo not given)	11µM*	3%	x	u	x
O=C(NCC(O)c1ccc2ccccc2c1)c1c(F)cccc1F (stereo not given)	-11%	x	-1%	-3%	5%
O=C1Nc2ccccc2N(C(=O)c2ccc(-c3ccccc3)cc2)C1c1nc2ccccc2[nH]1 (stereo not given)	u	x	x	21µM*	x
CCC(C)Sc1cc(-c2nc3ccc(C)cn3c2NCc2ccccc2)ccc1OC (stereo not given)	4.6µM*	x	4.5µM*	4.1µM*	x
O=C(c1ccc(F)cc1)c1cn(Cc2ccccc2)c2cc3c(cc2c1=O)OCO3	u	2%	x	u	5%
Cc1cc(C(=S)N2CCOCC2)c(C)n1-c1ccc(Cl)cc1	21µM*	3%	5%	21µM*	5%
Cc1c(Cl)cccc1NC(=S)N1CCN(c2ccc([N+](=O)[O-])cn2)CC1	-1%	x	3%	-14%	-2%
CCOCc1nnc(NC(=O)CSCc2ccccc2)s1	-2%	2%	-1%	6%	-11%
COc1cc(-c2coc3c(C(=O)NCc4ccncc4)cccc23)ccc1O	-99%	x	x	-91%	x
O=C(Cc1ccc([N+](=O)[O-])cc1)Nc1ccon1	-14%	4%[56.1 µM]	1%	12%	0%
COc1cc(CCCN2C(N)=NC[C@@H]2c2ccccc2)cc(OC)c1OC	-18%	-1%	4%	u	0%
CCOCC(=O)Nc1cc(C(=O)NCCc2ccccc2)ccc1Cl	0%	3%	-4%	-6%	-16%
